Bioassay records (PubChem)
H9c2 protect: myocardial damage modulation in H9c2 cells. H9c2 cardiomyocytes, H2O2 injury protection, ATPLite, 2 h. protection from H2O2 cell death, % at 20 µM. 0.63% of 360,000 active. AID 588492;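 active = compounds giving at least 50% protection of heart cells from peroxide-induced death in the single-dose screen, raw or plate-pattern-corrected value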;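 note: 0% = DMSO wells with peroxide and 100% = DMSO wells without peroxide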
FAS TE block: inhibitors of human fatty acid synthase thioesterase domain | P49327 | recombinant FAS-TE, OMFH fluorogenic substrate, fluorescence endpoint | inhibition, % at 15 µM | 0.67% of 360,000 active;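 active = compounds whose normalised, plate-corrected inhibition of enzyme fluorescence in the single-dose primary screen is 50% or more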;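 note: 0% = DMSO with enzyme and 100% = substrate without enzyme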
MIN6 prolif: inducers of beta-cell replication in MIN6 cells | MIN6 cells proliferation, ATPlite luminescence, 48 h; cells starved in 0.2% serum; 100% = growth in 10% serum | proliferation, % at 10 µM | AID 2380 | 0.29% of 330,000 active;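 active = compounds whose signal lies at least 3.5 SD above the mean of all wells on their plate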;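 note: 0% = DMSO-treated cells in low-serum medium and 100% = 10% serum control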
Calpain2 inh: calpain II (pig) inhibition; purified calpain II, fluorogenic peptide substrate, 30 min; inhibition, % at 16 µM; 0.37% of 220,000 active; AID 1236;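 active = inhibition above about 50%, limit read from the data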
aDG glyco act: alpha-DG glycosylation activation | activation, % at 10 µM | Pro5-aDG cells, alpha-DG glycosylation AlphaScreen (IIH6); 0% Pro5, 100% B10-LARGE cell signal | 0.22% of 360,000 active;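 active = activation of at least 8% versus controls, or a plate z-score of at least 8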;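 note: Pro5 are CHO cells carrying HIG-tagged alpha-DG that lacks glycosylation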
H9c2 TAG inh: reduces triacylglycerol accumulation in H9c2 cells; Nile Red lipid (TAG) fluorescence; cells loaded with 200 µM oleic acid; inhibition, % at 12.5 µM; 0.66% of 230,000 active; AID 651582;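 active = pattern-corrected inhibition of lipid staining of at least 50% with the nuclear-stain viability signal not falling by more than 50%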;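 note: 0% = DMSO wells and 100% = triacsin C control wells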
H9c2 TAG conf: confirmation of triacylglycerol accumulation inhibitors | H9c2 lipid accumulation, Nile Red fluorescence; cells loaded with 200 µM oleic acid | inhibition, % at 12.5 µM | shares compounds with H9c2 TAG inh | 71% of 990 active;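 active = mean inhibition across replicates of 40% or more; inactive = mean inhibition below 40%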;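 note: plate controls were DMSO only wells for no effect and Triacsin C treated wells for full effect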
* = called active by the depositor. This is a sample that favours compounds with a hit; in the whole collection about 2.3% have one here.

Screening COc1ccc(/C=N/NC(=O)c2ccc(COc3cccc4cccnc34)cc2)cc1O returned H9c2 protect 45, FAS TE block 6, MIN6 prolif 0, Calpain2 inh -110, aDG glyco act 0 and H9c2 TAG inh 0.
Screening COc1cc2c3c(c1)c(C1=NC(=S)NC1=O)c(O)n3C(C)(C)C=C2C returned H9c2 protect 6, FAS TE block -5, MIN6 prolif -1, Calpain2 inh 25, aDG glyco act -1, H9c2 TAG inh 83* and H9c2 TAG conf 66*.
Screening Nc1ccccc1C#Cc1ccccc1 returned H9c2 protect -3, FAS TE block 2, MIN6 prolif -6, Calpain2 inh 4, aDG glyco act 0, H9c2 TAG inh 53* and H9c2 TAG conf 54*.
Screening CCOc1ccc2nc(-c3ccccc3)nc(SCC(=O)Nc3ncc(C)s3)c2c1 returned H9c2 protect -3, FAS TE block 4, MIN6 prolif -1, Calpain2 inh -129, aDG glyco act 0, H9c2 TAG inh 83* and H9c2 TAG conf 81*.
`N#CCC(=O)N/N=C/c1cn(Cc2ccc(Cl)c(Cl)c2)c2ccccc12` gave H9c2 protect -6, FAS TE block -2, MIN6 prolif -3, Calpain2 inh -17, aDG glyco act 0, H9c2 TAG inh 73* and H9c2 TAG conf 58*.
Screening Nc1cc(=O)[nH]c(SCC(=O)Nc2cc(S(=O)(=O)N3CCCCC3)ccc2Cl)n1 returned H9c2 protect -11, FAS TE block -10, MIN6 prolif -1, aDG glyco act 0 and H9c2 TAG inh 8.
Cc1cc(NC(=O)CCC(=O)N(CC(=O)NC2CCCC2)c2ccc(C)c(F)c2)no1 was read as H9c2 protect -3, FAS TE block 2, MIN6 prolif -1 and aDG glyco act 0.
`O=C(Cc1ccccc1)Nc1ccc(S(=O)(=O)N2CCCC2)cc1` gave H9c2 protect 0, FAS TE block -1, MIN6 prolif 0 and aDG glyco act 0.
`CC(=NNC(=S)N1CCCCC1)c1cccc(C)n1` gave H9c2 protect -5, FAS TE block -9, aDG glyco act 0 and H9c2 TAG inh 48.
COC(=O)[C@@]1(Cc2ccc(OC)cc2)[C@@H]2C(=CC(=O)[C@H]2CC(=O)C(=O)N2CCCC2)CN1C(=O)c1ccccc1 was read as H9c2 protect 7, FAS TE block -3, MIN6 prolif -7, Calpain2 inh -76, aDG glyco act 0, H9c2 TAG inh 53* and H9c2 TAG conf 55*.
`Cn1c(N)c(C(=O)COC(=O)C2CCN(S(=O)(=O)c3cccs3)CC2)c(=O)n(C)c1=O` gave H9c2 protect -10, FAS TE block 0, MIN6 prolif -2, Calpain2 inh 0, aDG glyco act 0 and H9c2 TAG inh 12.
For CCOC(=O)c1c(N)n(-c2ccc(N)cc2)c2nc3ccccc3nc12 the results were H9c2 protect 14, FAS TE block -11, MIN6 prolif 1, Calpain2 inh -14, aDG glyco act 0 and H9c2 TAG inh 10.
`COCCCn1c(SCC(=O)Nc2ccc(NC(=O)c3ccco3)c(OC)c2)nc2ccccc2c1=O` gave H9c2 protect 18, FAS TE block -6, MIN6 prolif -2, Calpain2 inh inactive, aDG glyco act 0, H9c2 TAG inh 62* and H9c2 TAG conf 38.
Screening COCCCn1c(SCC(=O)Nc2nc3ccccc3s2)nnc1-c1ccoc1C returned H9c2 protect 3, FAS TE block 2, MIN6 prolif 0, Calpain2 inh 6, aDG glyco act 0, H9c2 TAG inh 51* and H9c2 TAG conf 34.
For C[C@@H]1CN([C@@H](C)CO)C(=O)c2cccc(NC(=O)C3CCCCC3)c2O[C@@H]1CN(C)Cc1ccc(Cl)c(Cl)c1 the results were H9c2 protect 0, FAS TE block 19, MIN6 prolif -6, aDG glyco act 0, H9c2 TAG inh 55* and H9c2 TAG conf 70*.
